Measurements reported in PubChem BioAssay (Tox21).
Results filed as inconclusive are left out. Activity calls are given as the source filed them. Calls follow the shape of the full dose curve.

These molecules were tested against Acetylcholinesterase (Homo sapiens) (UniProt P22303) (assay: Acetylcholinesterase (AChE) small molecule antagonists: colormetric cell-based qHTS assay (AID 1347395; also: nearly all actives have a fitted effect of over 30% in size)). Conditions: SH-SY5Y cells AChE activity, colorimetric (Ellman); series mostly up to 115 µM; activity, negative = inhibition: at the top concentration.
Chain of Acetylcholinesterase (Homo sapiens) (P22303 whole entry, looked up): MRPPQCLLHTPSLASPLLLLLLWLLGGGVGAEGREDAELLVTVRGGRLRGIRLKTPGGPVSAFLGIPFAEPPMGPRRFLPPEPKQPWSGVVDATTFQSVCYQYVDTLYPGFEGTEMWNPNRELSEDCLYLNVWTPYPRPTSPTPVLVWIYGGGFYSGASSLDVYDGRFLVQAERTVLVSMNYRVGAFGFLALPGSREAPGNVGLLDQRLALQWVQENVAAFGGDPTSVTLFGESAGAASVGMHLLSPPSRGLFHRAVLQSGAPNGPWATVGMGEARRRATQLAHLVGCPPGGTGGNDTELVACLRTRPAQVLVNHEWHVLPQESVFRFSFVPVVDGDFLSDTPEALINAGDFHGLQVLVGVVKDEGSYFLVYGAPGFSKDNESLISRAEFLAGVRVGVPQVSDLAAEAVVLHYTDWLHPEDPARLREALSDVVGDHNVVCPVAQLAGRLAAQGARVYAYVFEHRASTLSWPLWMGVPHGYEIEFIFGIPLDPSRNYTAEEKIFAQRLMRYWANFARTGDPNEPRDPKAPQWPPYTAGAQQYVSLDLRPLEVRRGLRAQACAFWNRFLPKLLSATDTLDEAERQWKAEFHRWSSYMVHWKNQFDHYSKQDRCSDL
How it was run: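 Endogenous AChE of human neuroblastoma SH-SY5Y cells was measured with an Ellman-type DTNB/acetylthiocholine mix. Compound pretreatment lasted 30 min at 37 C; substrate reaction ran 90 min at 37 C.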
% is scaled to controls: 0 for no effect and ±100 for the full control effect.

SMILES | activity, negative = inhibition | Potency
C=C/C(C)=C/C/C=C(\C)CCC=C(C)C | -2.54% (inactive) | 
c1ccc2c(c1)c1cccc3ccc4cccc2c4c31 |  | inactive
O=C(OCC(O)CO)c1ccccc1Nc1ccnc2c(C(F)(F)F)cccc12 (centres undefined) | 2.03% [at 52.9 µM] (inactive) | 
CCN1CCCC1CN (centres undefined) | 1.79% [at 52.9 µM] (inactive) | 
O=C(NO)c1ccccc1 | 4.12% (inactive) | 
Cc1cc2c(OCC(CNC(C)(C)C)OC(=O)c3ccccc3)cccc2[nH]1 (centres undefined) | 1.53% [at 52.9 µM] (inactive) | 
O=C(O)Cc1ccccc1Nc1c(Cl)cccc1Cl |  | inactive
O=C(O)c1c(Cl)ccc(Cl)c1Cl | -2.05% (inactive) | 
O=C(O)c1ccco1 | -3.07% (inactive) | 
CC(C)=CC(=O)C=C(C)C | -0.36% (inactive) | 
O=C(O)CCNC(=O)c1ccccc1 | -3.88% [at 52.9 µM] (inactive) | 
Cc1c(C(=O)O)c(O)cc2c1C(=O)c1c(O)c([C@@H]3O[C@H](CO)[C@@H](O)[C@H](O)[C@H]3O)c(O)c(O)c1C2=O |  | inactive
N=C(N)N | -1.51% [at 52.9 µM] (inactive) | 
Cc1c(C(=O)c2c[nH]n(C)c2=O)ccc(S(C)(=O)=O)c1C1=NOCC1 | -5.7% [at 52.9 µM] (inactive) | 
CCCCCCCCC |  | inactive
CC1=CC2C3CC(C=C3C)C2C1 (centres undefined) |  | inactive
O=C(O)Cc1ccc(-c2ccccc2)cc1 | 0.412% [at 52.9 µM] (inactive) | 
O=C(CCCCCCCCC#CI)Oc1ccccc1 | -1.46% [at 52.9 µM] (inactive) | 
CC/C=C\C/C=C\C/C=C\CCCCCCCC(=O)OCC | -0.405% (inactive) | 

The molecules below were run against Acetylcholinesterase (Homo sapiens) (UniProt P22303) (assay: Acetylcholinesterase (AChE) small molecule antagonists: enzyme-based qHTS assay (AID 1347397; also: nearly all actives have a fitted effect of over 55% in size)). Conditions: Potency: AChE enzyme activity inhibition; outcome: AChE enzyme activity inhibition; series mostly up to 115 µM; activity change, negative = inhibition: at the top concentration.
How it was run: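 In this quantitative HTS, compounds from the Tox21 10K collection were preincubated 30 min at ambient temperature with recombinant human AChE dispensed at 50 mU/mL. Hydrolysis of acetylthiocholine was then followed for 10 min by DTNB colour development.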

SMILES | activity change, negative = inhibition | Potency
NCCN1CCNC1=O | -1.06% (inactive) | 
COc1ccccc1Oc1c(NS(=O)(=O)c2ccc(C(C)(C)C)cc2)nc(-c2ncccn2)nc1OCCO | 0.554% [at 53 µM] (inactive) | 
CCCCCCCCCCCCCCCBr | 1.5% [at 53 µM] (inactive) | 
CCOC(N)=O |  | inactive
NC(=O)CCCCC1CCSS1 (centres undefined) | 1.35% [at 53 µM] (inactive) | 
Oc1c(Cl)cc(Cl)c2cccnc12 | 4.61% [at 53 µM] (inactive) | 
CCn1cc(C(=O)O)c(=O)c2cnc(N3CCCC3)nc21 | 0.534% [at 10.5 µM] (inactive) | 
O=C1c2ccccc2C(=O)C1c1ccc(Br)cc1 | 0.945% [at 53 µM] (inactive) | 
CCCCC(CC)CN1CN(CC(CC)CCCC)CC(C)(N)C1 (centres undefined) | 0.277% [at 53 µM] (inactive) | 
SCCc1cnccn1 | 0.139% (inactive) | 
Cc1cc(C2(c3cc(C)c(O)cc3C)OS(=O)(=O)c3ccccc32)c(C)cc1O |  | inactive
C[C@@H]1C[C@H]2[C@@H]3CCC4=CC(=O)C=C[C@]4(C)[C@@]3(F)[C@@H](O)C[C@]2(C)[C@@]1(O)C(=O)COC(=O)c1ccncc1 | -23.6% [at 53 µM] (inactive) | 
CC(=O)CC/C=C(\C)CCC=C(C)C |  | inactive
CO[Si](CCCn1c(=O)n(CCC[Si](OC)(OC)OC)c(=O)n(CCC[Si](OC)(OC)OC)c1=O)(OC)OC | -0.803% [at 53 µM] (inactive) | 
COCCCOc1cc(C[C@@H](C[C@H](N)[C@@H](O)C[C@H](C(=O)NCC(C)(C)C(N)=O)C(C)C)C(C)C)ccc1OC | 2.85% [at 53 µM] (inactive) | 
NCCOCCOCCN | 0.044% (inactive) | 
CC(C)CC(C)O (centres undefined) |  | inactive
CC(C)C(=O)OC(=O)C(C)C | 0.954% (inactive) | 
O=C(Nc1cccc(Cl)c1)OCC#CCCl | 0.0657% (inactive) | 
CC/C(C)=N\O[Si](C)(O/N=C(\C)CC)O/N=C(\C)CC | -1.36% (inactive) | 

SMILES | activity change, negative = inhibition | Potency
O=C(Oc1ccccc1)c1ccc2ccccc2c1O | -6.34% (inactive) | 
C=C/C(C)=C/C/C=C(\C)CCC=C(C)C | -2.06% (inactive) | 
c1ccc2c(c1)c1cccc3ccc4cccc2c4c31 |  | inactive
O=C(OCC(O)CO)c1ccccc1Nc1ccnc2c(C(F)(F)F)cccc12 (centres undefined) | 0.998% [at 53 µM] (inactive) | 
CCN1CCCC1CN (centres undefined) | 0.491% [at 53 µM] (inactive) | 
O=C(NO)c1ccccc1 | -0.995% (inactive) | 
Cc1cc2c(OCC(CNC(C)(C)C)OC(=O)c3ccccc3)cccc2[nH]1 (centres undefined) | -0.978% [at 53 µM] (inactive) | 
O=C(O)Cc1ccccc1Nc1c(Cl)cccc1Cl |  | inactive
O=C(O)c1c(Cl)ccc(Cl)c1Cl | 2.66% (inactive) | 
O=C(O)c1ccco1 | -0.263% (inactive) | 
CC(C)=CC(=O)C=C(C)C | 1.09% (inactive) | 
O=C(O)CCNC(=O)c1ccccc1 | 0.459% [at 53 µM] (inactive) | 
Cc1c(C(=O)O)c(O)cc2c1C(=O)c1c(O)c([C@@H]3O[C@H](CO)[C@@H](O)[C@H](O)[C@H]3O)c(O)c(O)c1C2=O |  | inactive
N=C(N)N | -0.0669% [at 53 µM] (inactive) | 
Cc1c(C(=O)c2c[nH]n(C)c2=O)ccc(S(C)(=O)=O)c1C1=NOCC1 | 1.39% [at 53 µM] (inactive) | 
CCCCCCCCC |  | inactive
CC1=CC2C3CC(C=C3C)C2C1 (centres undefined) |  | inactive
O=C(O)Cc1ccc(-c2ccccc2)cc1 | -0.0073% [at 53 µM] (inactive) | 
O=C(CCCCCCCCC#CI)Oc1ccccc1 | 0.277% [at 53 µM] (inactive) | 
CC/C=C\C/C=C\C/C=C\CCCCCCCC(=O)OCC | -0.804% (inactive) | 

What follows are molecules tested against Acetylcholinesterase (Homo sapiens) (UniProt P22303) (assay: Acetylcholinesterase (AChE) small molecule antagonists: fluorescence cell-based qHTS assay (AID 1347398; also: nearly all actives have a fitted effect of over 50% in size)). Conditions: SH-SY5Y cells; Potency: AChE activity; outcome: AChE activity; series mostly up to 115 µM; activity change, negative = inhibition: at the top concentration.
How it was run: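 Cells (SH-SY5Y) attached overnight, were dosed with compound or DMSO vehicle for 30 min at 37 C, and then incubated 40 min at room temperature with acetylthiocholine and Thiolite Green; green fluorescence indexed AChE activity.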

SMILES | activity change, negative = inhibition | Potency
NCCN1CCNC1=O | 2.88% (inactive) | 
COc1ccccc1Oc1c(NS(=O)(=O)c2ccc(C(C)(C)C)cc2)nc(-c2ncccn2)nc1OCCO | 4.56% [at 53.7 µM] (inactive) | 
CCCCCCCCCCCCCCCBr | 1.05% [at 53.7 µM] (inactive) | 
CCOC(N)=O |  | inactive
NC(=O)CCCCC1CCSS1 (centres undefined) | 0% [at 53.7 µM] (inactive) | 
Oc1c(Cl)cc(Cl)c2cccnc12 | 24.8% [at 53.7 µM] (inactive) | 
CCn1cc(C(=O)O)c(=O)c2cnc(N3CCCC3)nc21 | 15.4% [at 10.5 µM] (inactive) | 
O=C1c2ccccc2C(=O)C1c1ccc(Br)cc1 | 9.47% [at 53.7 µM] (inactive) | 
CCCCC(CC)CN1CN(CC(CC)CCCC)CC(C)(N)C1 (centres undefined) | -14.7% [at 53.7 µM] (inactive) | 
SCCc1cnccn1 | -4.85% (inactive) | 
Cc1cc(C2(c3cc(C)c(O)cc3C)OS(=O)(=O)c3ccccc32)c(C)cc1O |  | inactive
C[C@@H]1C[C@H]2[C@@H]3CCC4=CC(=O)C=C[C@]4(C)[C@@]3(F)[C@@H](O)C[C@]2(C)[C@@]1(O)C(=O)COC(=O)c1ccncc1 | -28.4% [at 53.7 µM] (inactive) | 
CC(=O)CC/C=C(\C)CCC=C(C)C |  | inactive
CO[Si](CCCn1c(=O)n(CCC[Si](OC)(OC)OC)c(=O)n(CCC[Si](OC)(OC)OC)c1=O)(OC)OC | 5.85% [at 53.7 µM] (inactive) | 
COCCCOc1cc(C[C@@H](C[C@H](N)[C@@H](O)C[C@H](C(=O)NCC(C)(C)C(N)=O)C(C)C)C(C)C)ccc1OC | -5.3% [at 53.7 µM] (inactive) | 
NCCOCCOCCN | -6.07% (inactive) | 
CC(C)CC(C)O (centres undefined) |  | inactive
CC(C)C(=O)OC(=O)C(C)C | 5.91% (inactive) | 
O=C(Nc1cccc(Cl)c1)OCC#CCCl | -5.25% (inactive) | 
CC/C(C)=N\O[Si](C)(O/N=C(\C)CC)O/N=C(\C)CC | -7.79% (inactive) | 

SMILES | activity change, negative = inhibition | Potency
O=C(Oc1ccccc1)c1ccc2ccccc2c1O | -2.04% (inactive) | 
C=C/C(C)=C/C/C=C(\C)CCC=C(C)C | -17.2% (inactive) | 
c1ccc2c(c1)c1cccc3ccc4cccc2c4c31 |  | inactive
O=C(OCC(O)CO)c1ccccc1Nc1ccnc2c(C(F)(F)F)cccc12 (centres undefined) | -15% [at 53.7 µM] (inactive) | 
CCN1CCCC1CN (centres undefined) | 8.86% [at 53.7 µM] (inactive) | 
O=C(NO)c1ccccc1 | 28.1% (inactive) | 
Cc1cc2c(OCC(CNC(C)(C)C)OC(=O)c3ccccc3)cccc2[nH]1 (centres undefined) | -0.947% [at 53.7 µM] (inactive) | 
O=C(O)Cc1ccccc1Nc1c(Cl)cccc1Cl |  | inactive
O=C(O)c1c(Cl)ccc(Cl)c1Cl | 0.782% (inactive) | 
O=C(O)c1ccco1 | 4.12% (inactive) | 
CC(C)=CC(=O)C=C(C)C | 9.32% (inactive) | 
O=C(O)CCNC(=O)c1ccccc1 | 4.32% [at 53.7 µM] (inactive) | 
Cc1c(C(=O)O)c(O)cc2c1C(=O)c1c(O)c([C@@H]3O[C@H](CO)[C@@H](O)[C@H](O)[C@H]3O)c(O)c(O)c1C2=O |  | inactive
N=C(N)N | 14.1% [at 53.7 µM] (inactive) | 
Cc1c(C(=O)c2c[nH]n(C)c2=O)ccc(S(C)(=O)=O)c1C1=NOCC1 | -3.29% [at 53.7 µM] (inactive) | 
CCCCCCCCC |  | inactive
CC1=CC2C3CC(C=C3C)C2C1 (centres undefined) |  | inactive
O=C(O)Cc1ccc(-c2ccccc2)cc1 | -12% [at 53.7 µM] (inactive) | 
O=C(CCCCCCCCC#CI)Oc1ccccc1 | 2.14% [at 53.7 µM] (inactive) | 
CC/C=C\C/C=C\C/C=C\CCCCCCCC(=O)OCC | -12.8% (inactive) | 
